Measurements published in PubChem BioAssay (NCI).
About 79,000 compounds went through this panel and 15% of them were active in at least one assay; those are over-represented in the sample as a whole. Calls of active or inactive are those of the source. Cut-off read from the data, not from the text of the source: active = growth inhibition above about 70%; inactive = the rest.

Experiments:
[1] = NCI Yeast Anticancer Drug Screen. Data for the wt2 strain (AID 169);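 note: 0% = growth of vehicle-treated yeast cultures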; conditions: S. cerevisiae wt2 strain growth inhibition, hits give high values
In short: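 Values express reduction in yeast growth under compound treatment, referenced to vehicle-treated cells.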

[2] = NCI Yeast Anticancer Drug Screen. Data for the mlh1 strain (AID 171);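 note: 0% = growth of vehicle-treated control cultures of the same strain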; conditions: S. cerevisiae mlh1 strain growth inhibition, hits give high values
In short: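 Steps: expose the defined-mutant yeast strain to compound; expose a parallel culture to vehicle; measure growth; express compound effect as inhibition relative to the vehicle culture.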

[3] = NCI Yeast Anticancer Drug Screen. Data for the sgs1 strain (AID 173);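 note: 0% = growth of vehicle-only control cultures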; conditions: S. cerevisiae sgs1 mutant, hits give high values
In short: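 Treat defined-mutant yeast with compound; measure growth; calculate inhibition relative to vehicle-treated cells.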

[4] = NCI Yeast Anticancer Drug Screen. Data for the mlh1 rad18 strain (AID 175); conditions: S. cerevisiae mlh1 rad18 strain growth inhibition, hits give high values
In short: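 Test agents were incubated with a yeast strain of defined genotype (DNA damage repair defect). Inhibition of growth was derived by comparison with vehicle-exposed cultures.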

[5] = NCI Yeast Anticancer Drug Screen. Data for the rad18 strain (AID 177); conditions: S. cerevisiae rad18 mutant growth inhibition, hits give high values
In short: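 A genetically defined yeast mutant impaired in DNA damage repair was treated with test compounds, then its growth was measured against cultures receiving vehicle alone.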

[6] = NCI Yeast Anticancer Drug Screen. Data for the rad52 strain (AID 147);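 note: 0% = growth of vehicle-treated control cultures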; conditions: S. cerevisiae rad52 mutant growth inhibition, hits give high values
In short: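 Screen used a yeast mutant impaired in DNA repair. After compound exposure, growth was measured. Values reflect inhibition compared with vehicle-treated cells.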

[7] = NCI Yeast Anticancer Drug Screen. Data for the wt1 strain (AID 149);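 note: 0% = growth of vehicle-treated wt1 cultures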; conditions: S. cerevisiae wt1 strain (SPY 50644) growth inhibition, hits give high values
In short: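 Readout: yeast growth inhibition, normalised to vehicle controls, in the wt1 strain exposed to test compounds.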

[8] = NCI Yeast Anticancer Drug Screen. Data for the rad50EPP+ strain (AID 151);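 note: 0% = growth of vehicle-treated control cultures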; conditions: S. cerevisiae rad50 mutant strain, hits give high values
In short: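 Exposing the rad50EPP+ strain to each compound, growth was compared with vehicle-only cultures to give inhibition.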

[9] = NCI Yeast Anticancer Drug Screen. Data for the mgt1 strain (AID 153); conditions: S. cerevisiae mgt1 mutant growth inhibition, hits give high values
In short: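 Genetically defined yeast (mgt1) treated with compound; inhibition of growth expressed against vehicle-treated controls.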

[10] = NCI Yeast Anticancer Drug Screen. Data for the rad50 strain (AID 155);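 note: 0% = growth of vehicle-only cultures of the same strain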; conditions: S. cerevisiae rad50 strain growth inhibition, hits give high values
In short: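 Compounds were tested on a yeast strain with an engineered DNA damage repair alteration; the reported value is growth inhibition normalised to vehicle treatment.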

[11] = NCI Yeast Anticancer Drug Screen. Data for the mec2-1 strain (AID 157); conditions: S. cerevisiae mec2-1 strain, hits give high values
In short: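 Readout is yeast growth inhibition, normalised to vehicle-treated controls, in the mec2-1 strain exposed to compound.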

[12] = NCI Yeast Anticancer Drug Screen. Data for the rad14 strain (AID 159);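 note: 0% = growth of vehicle-treated control cultures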; conditions: S. cerevisiae rad14 strain growth inhibition, hits give high values
In short: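 Compound-treated yeast with a defined DNA-repair lesion; growth inhibition normalised to vehicle-treated cultures.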

[13] = NCI Yeast Anticancer Drug Screen. Data for the sgs1 mgt1 strain (AID 161);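 note: 0% = growth of cultures given vehicle only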; conditions: S. cerevisiae sgs1 mgt1 strain, hits give high values
In short: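 Yeast cells carrying a defined DNA-repair defect were exposed to test compounds. Growth inhibition was measured relative to vehicle-treated controls.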

[14] = NCI Yeast Anticancer Drug Screen. Data for the CLN2oe strain (AID 163);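 note: 0% = growth of vehicle-only control cultures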; conditions: S. cerevisiae CLN2oe strain, hits give high values
In short: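 Values reflect how much compound exposure reduced yeast growth, referenced to vehicle-exposed cells. Assay organism is a strain with a defined genetic change affecting cell-cycle control.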

[15] = NCI Yeast Anticancer Drug Screen. Data for the cln2 rad14 strain (AID 165);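 note: 0% = growth equal to vehicle treated cultures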; conditions: S. cerevisiae cln2 rad14 strain, hits give high values
In short: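 Relative to vehicle controls, growth inhibition of compound-treated cln2 rad14 yeast was recorded.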

[16] = NCI Yeast Anticancer Drug Screen. Data for the bub3 strain (AID 167); conditions: S. cerevisiae bub3 mutant strain, hits give high values
In short: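 Growth of a checkpoint-deficient yeast mutant is measured after compound exposure. Values represent inhibition relative to vehicle.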

[17] = at 5.0 µM (retest, dose inferred, filed as 0.5)
[18] = at 50.0 µM (retest, dose inferred, filed as 5.0)

Measured: growth inhibition

CN(C)CCCCN1c2ccccc2Sc2ccc(N=[N+]=[N-])cc21
active: [1]; at 100.0 µM 99% | [2]; at 100.0 µM 99% | [3]; at 100.0 µM 99% | [4]; [18] 99% | [4]; at 50.0 µM 91.5% | [5]; at 100.0 µM 99%
inactive: [1]; at 1.2 µM -8% | [1]; at 3.7 µM -15% | [1]; at 11.0 µM -14% | [1]; at 33.0 µM 46% | [2]; at 1.2 µM 32% | [2]; at 3.7 µM 31% | [2]; at 11.0 µM 35% | [2]; at 33.0 µM 57% | [3]; at 1.2 µM 10% | [3]; at 3.7 µM 42% | [3]; at 11.0 µM 43% | [3]; at 33.0 µM 67% | [4]; [17] 23% | [5]; at 1.2 µM 10% | [5]; at 3.7 µM 14% | [5]; at 11.0 µM 24% | [5]; at 33.0 µM 57%

CN(C)CCNc1ccc2ncnc3c2c1C(=O)c1ccccc1-3
inactive: [7]; at 1.2 µM 7% | [7]; at 3.7 µM 8% | [7]; at 11.0 µM 15% | [7]; at 33.0 µM 28% | [7]; at 100.0 µM 34% | [9]; at 1.2 µM 2% | [9]; at 3.7 µM 6% | [9]; at 11.0 µM 22% | [9]; at 33.0 µM 25% | [9]; at 100.0 µM 38% | [11]; at 1.2 µM 22% | [11]; at 3.7 µM 21% | [11]; [17] 15% | [11]; at 11.0 µM 32% | [11]; at 33.0 µM 45% | [11]; [18] 48% | [11]; at 50.0 µM 68.6% | [11]; at 100.0 µM 53% | [12]; at 1.2 µM 16% | [12]; at 3.7 µM 15% | [12]; at 11.0 µM 20% | [12]; at 33.0 µM 37% | [12]; at 100.0 µM 44% | [13]; [17] -21% | [13]; [18] 56% | [14]; at 1.2 µM 5% | [14]; at 3.7 µM 8% | [14]; at 11.0 µM 26% | [14]; at 33.0 µM 59% | [15]; [17] 2% | [15]; [18] 51% | [15]; at 50.0 µM 66.9% | [16]; at 1.2 µM -8% | [16]; at 3.7 µM -2% | [16]; [17] 33% | [16]; at 11.0 µM 11% | [16]; at 33.0 µM 21% | [16]; [18] 31% | [16]; at 100.0 µM 36% | [1]; at 1.2 µM 8% | [1]; at 3.7 µM 10% | [1]; at 11.0 µM 20% | [1]; at 33.0 µM 49% | [1]; at 100.0 µM 56% | [2]; at 1.2 µM 10% | [2]; at 3.7 µM 14% | [2]; at 11.0 µM 28% | [2]; at 33.0 µM 41% | [2]; at 100.0 µM 46% | [3]; at 1.2 µM 9% | [3]; at 3.7 µM 8% | [3]; at 11.0 µM 24% | [3]; at 33.0 µM 54% | [3]; at 100.0 µM 61% | [4]; [17] -13% | [4]; at 50.0 µM 65.5% | [5]; at 1.2 µM 11% | [5]; at 3.7 µM 12% | [5]; at 11.0 µM 25% | [5]; at 33.0 µM 61%
active: [6]; at 1.2 µM 95% | [6]; at 3.7 µM 94% | [6]; at 11.0 µM 96% | [6]; at 33.0 µM 97% | [6]; at 100.0 µM 96% | [8]; at 1.2 µM 90% | [8]; at 3.7 µM 90% | [8]; at 11.0 µM 93% | [8]; at 33.0 µM 95% | [8]; at 100.0 µM 95% | [10]; at 1.2 µM 94% | [10]; at 3.7 µM 95% | [10]; [17] 84% | [10]; at 11.0 µM 96% | [10]; at 33.0 µM 96% | [10]; [18] 97% | [10]; at 50.0 µM 76% | [10]; at 100.0 µM 96% | [13]; at 50.0 µM 77.4% | [14]; at 100.0 µM 74% | [16]; at 50.0 µM 74.2% | [4]; [18] 81% | [5]; at 100.0 µM 75%

c1ccc(Cc2cc(-c3ccccc3)n[nH]2)cc1
active: [10]; at 50.0 µM 97% | [11]; at 50.0 µM 97% | [13]; at 50.0 µM 89.8% | [15]; at 50.0 µM 70.4% | [16]; at 50.0 µM 93.8% | [16]; at 100.0 µM 80% | [4]; at 50.0 µM 96.8%
inactive: [6]; at 1.2 µM -7% | [6]; at 3.7 µM -5% | [6]; at 11.0 µM -12% | [6]; at 33.0 µM 0% | [6]; at 100.0 µM 59% | [7]; at 1.2 µM -6% | [7]; at 3.7 µM -10% | [7]; at 11.0 µM -15% | [7]; at 33.0 µM -16% | [7]; at 100.0 µM 44% | [8]; at 1.2 µM -3% | [8]; at 3.7 µM 1% | [8]; at 11.0 µM 5% | [8]; at 33.0 µM 22% | [8]; at 100.0 µM 58% | [9]; at 1.2 µM -4% | [9]; at 3.7 µM -8% | [9]; at 11.0 µM -11% | [9]; at 33.0 µM 8% | [9]; at 100.0 µM 50% | [10]; at 1.2 µM -10% | [10]; at 3.7 µM -19% | [10]; [17] -136% | [10]; at 11.0 µM 7% | [10]; at 33.0 µM 5% | [10]; [18] 31% | [10]; at 100.0 µM 60% | [11]; at 1.2 µM 2% | [11]; at 3.7 µM -4% | [11]; [17] -51% | [11]; at 11.0 µM -23% | [11]; at 33.0 µM -11% | [11]; [18] -13% | [11]; at 100.0 µM 43% | [12]; at 1.2 µM -3% | [12]; at 3.7 µM -4% | [12]; at 11.0 µM -7% | [12]; at 33.0 µM 6% | [12]; at 100.0 µM 58% | [13]; [17] -64% | [13]; [18] 46% | [14]; at 1.2 µM -8% | [14]; at 3.7 µM -8% | [14]; at 11.0 µM -14% | [14]; at 33.0 µM 0% | [14]; at 100.0 µM 55% | [15]; [17] -72% | [15]; [18] -13% | [16]; at 1.2 µM -15% | [16]; at 3.7 µM -5% | [16]; [17] -59% | [16]; at 11.0 µM 9% | [16]; at 33.0 µM 37% | [16]; [18] 62% | [1]; at 1.2 µM -3% | [1]; at 3.7 µM -4% | [1]; at 11.0 µM -7% | [1]; at 33.0 µM 10% | [1]; at 100.0 µM 52% | [2]; at 1.2 µM 4% | [2]; at 3.7 µM -12% | [2]; at 11.0 µM -11% | [2]; at 33.0 µM 5% | [2]; at 100.0 µM 55% | [3]; at 1.2 µM -3% | [3]; at 3.7 µM -11% | [3]; at 11.0 µM -5% | [3]; at 33.0 µM 27% | [3]; at 100.0 µM 69% | [4]; [17] -125% | [4]; [18] 9% | [5]; at 1.2 µM -5% | [5]; at 3.7 µM -4% | [5]; at 11.0 µM -1% | [5]; at 33.0 µM 19% | [5]; at 100.0 µM 61%
